Screens as filed in PubChem BioAssay.
Rows were chosen to be rich in hits. Some 21% of all compounds tested hit in one or more screens of this group.
Shiga toxin inh: Shiga toxin inhibition; Vero cells, Shiga toxin protein synthesis inhibition reporter; inhibition, % at 38.7 µM; 9.2% of 290,000 active; in the data active = inhibition mostly above about 28%, no sharp cut-off; inactive = mostly below about 43%; note: 0% is about no effect
Pf growth 96h: inhibits malaria parasite growth, 96 h; P. falciparum luciferase reporter growth, 96 h; Potency, µM (series often up to 28.7 µM), inactives show top-dose activity change, negative = inhibition, hits mostly inhibitors; 6.9% of 320,000 active; note: potency is the fitted concentration of half-maximal effect; % is set by controls: 0 for no effect and ±100 for the full control effect
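Infected RBCs, 2% Hct / 0.05% parasitemia final; luciferase-reporter P. falciparum; cpd 96 h, 37 C, 5% CO2; luciferase detection reagent; luminescence.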
Pf growth 48h: inhibits P. falciparum growth in the first generation, 48 h | P. falciparum luciferase growth in erythrocytes, 48 h | Potency, µM (doses to about 28.7 µM), inactives show top-dose activity change, negative = inhibition, actives largely listed as inhibitors | 5.9% of 310,000 active; note: potency is the fitted concentration of half-maximal effect; % is set by controls: 0 for no effect and ±100 for the full control effect
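Cell-based growth assay: transgenic P. falciparum expressing firefly luciferase, cultured in red cells within RPMI 1640 containing 0.5% w/v Albumax, 24 mM bicarbonate and gentamycin. A drop in luciferase activity indicates inhibition.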
CHX counter: counter-screen for Shiga toxin inhibitors: cycloheximide protein synthesis inhibition; cell reporter, cycloheximide protein synthesis inhibition counterscreen; 12% of 300,000 active; max response, %; in the data active = max response mostly above about 13%, no sharp cut-off; inactive = mostly below about 14%; note: read at 38.3 µM for the half of the compounds with a filed dose; 0% is about no effect
* hit, by the source's call; [ ] = another dose, or the depositor's remark. Unless noted, calls come from the whole dose curve; as a rule, active = well fitted inhibition curve with a large enough effect; inconclusive = small, poorly fitted or top-dose-only effect, or another doubt; inactive = no such curve, though single readings can be large or run the other way.

Results for S=C(NCc1ccccc1)Nc1ccncc1 ?
Shiga toxin inh: -8.7; Pf growth 96h: inconclusive; Pf growth 48h: inconclusive; CHX counter: -2.2

How did CCc1c(C)nc(SCC(=O)c2ccc(C)c(C)c2)[nH]c1=O do in these assays?
Shiga toxin inh: 43.9; Pf growth 96h: -2.3%; Pf growth 48h: -3.4%; CHX counter: 19.4*

How did O=C(NCc1ccccc1)Nc1cccn(Cc2c(F)cccc2Cl)c1=O do in these assays?
Shiga toxin inh: -6.0; Pf growth 96h: -39.2%; Pf growth 48h: -23.6%; CHX counter: 5.5

Results for CCOc1ccc(NC(=O)C(=O)NCC2CCCN2CC)cc1 (stereo not drawn) ?
Shiga toxin inh: -3.8; Pf growth 96h: 51.6%; Pf growth 48h: 33.9%; CHX counter: 0.6

What do the screens show for `CC(C)N1CCN(Cc2cccc(-n3cccn3)c2)CC1CCO` (stereo not drawn)?
Shiga toxin inh: 9.9; Pf growth 96h: -7.1%; Pf growth 48h: 9.3%; CHX counter: -1.7

What do the screens show for `CN(CCCC1CCCC1)C(=O)c1cc(COc2ccc(F)cc2F)on1`?
Shiga toxin inh: 58.1*; Pf growth 96h: 5.9%; Pf growth 48h: -10.1%; CHX counter: 22.0*

How did CC(OC(=O)c1ccc(OCC2CCCO2)cc1)C(=O)N(C)Cc1ccccc1 (stereo not drawn) do in these assays?
Pf growth 96h: 4.65µM*; Pf growth 48h: 3.29µM*

How did Cc1ccc(NC(=O)Cc2cccs2)cc1Cl do in these assays?
Shiga toxin inh: 49.7*; Pf growth 96h: inconclusive; Pf growth 48h: 30.6%; CHX counter: 38.4*

Results for CC(=O)OC1N=C(c2ccccc2)c2ccccc2NC1=O (stereo not drawn) ?
Shiga toxin inh: -6.2; Pf growth 96h: 14.7µM*; Pf growth 48h: -25.1%; CHX counter: 0.4

How did CCOC(=O)c1cnc(SCC(C)C)nc1N do in these assays?
Shiga toxin inh: active; Pf growth 96h: 34.0%; Pf growth 48h: 427.4%; CHX counter: 52.3*

How did Cc1nnc(SC(C)C(=O)Nc2c(C)n(C)n(-c3ccccc3)c2=O)n1N (stereo not drawn) do in these assays?
Shiga toxin inh: 14.3; Pf growth 96h: 30.4%; Pf growth 48h: 26.8%; CHX counter: 4.6

How did O=C(Nc1sc2c(c1C(=O)NCCCO)CCCC2)c1ccccc1 do in these assays?
Shiga toxin inh: 14.3; Pf growth 96h: inconclusive; Pf growth 48h: inconclusive; CHX counter: 6.2

How did CCOC(=O)CC(NC(=O)c1cccs1)c1ccc(OCC)cc1 (stereo not drawn) do in these assays?
Shiga toxin inh: 7.8; Pf growth 96h: 10.4µM*; Pf growth 48h: 5.7%; CHX counter: 8.1

What do the screens show for `COC(=O)c1c(-c2c(Cl)cccc2Cl)noc1C(=O)NN`?
Shiga toxin inh: 15.5; Pf growth 96h: 9.7%; Pf growth 48h: inconclusive; CHX counter: -2.4

What do the screens show for `Cc1cccc(C(=O)N[C@H](C(=O)Nc2cc(S(=O)(=O)N3CCCCC3)ccc2C)C(C)C)c1`?
Shiga toxin inh: -5.8; Pf growth 96h: inconclusive; Pf growth 48h: inconclusive; CHX counter: 0.3

What do the screens show for `O=C(OCC(=O)N1CCCC1)c1cccc(Br)c1`?
Shiga toxin inh: 54.5*; Pf growth 96h: -1.6%; Pf growth 48h: 31.5%; CHX counter: 19.6*

What do the screens show for `CCNC(=O)NC(=O)C(C)OC(=O)CNS(=O)(=O)c1c(Cl)cc(Br)cc1Cl` (stereo not drawn)?
Shiga toxin inh: -7.4; Pf growth 96h: 27.4%; Pf growth 48h: 19.7%; CHX counter: -0.5

How did CCc1ccccc1NC(=O)c1cc(-c2cccs2)on1 do in these assays?
Shiga toxin inh: 38.1; Pf growth 96h: 217.4%; Pf growth 48h: 54.2%; CHX counter: 17.3*

Results for CN1CCN(c2ccc(NC(=O)COc3ccc4ccccc4c3)cc2)CC1 ?
Shiga toxin inh: 4.2; Pf growth 96h: 0.8%; Pf growth 48h: inconclusive; CHX counter: 8.8

Results for CCCCc1cc(=O)oc2cc(C)cc(OCC(=O)NCc3cccnc3)c12 ?
Shiga toxin inh: -3.4; Pf growth 96h: 9.28µM*; Pf growth 48h: 10.4µM*; CHX counter: -2.9

Results for COc1ccc(CNC(=O)c2ccc(Br)cc2)cc1 ?
Shiga toxin inh: 62.9; Pf growth 96h: 45.5%; Pf growth 48h: 21.3%; CHX counter: 12.8*

What do the screens show for `COC(=O)c1cccc(NC(=O)CCN2C(=O)C3CC=CCC3C2=O)c1` (stereo not drawn)?
Pf growth 96h: -10.4%; Pf growth 48h: 12.2%

Results for CCn1c(SCc2nc3ccccc3[nH]2)nnc1-c1cccnc1 ?
Shiga toxin inh: -3.9; Pf growth 96h: -0.3%; CHX counter: 2.7

What do the screens show for `CN1CCN(C(=O)CCC(=O)c2ccc(F)cc2)CC1`?
Shiga toxin inh: 15.5; Pf growth 96h: 7.8%; Pf growth 48h: 3.4%; CHX counter: 15.4

Results for CC(Oc1ccc(F)cc1)C(=O)Nc1cc(S(=O)(=O)N2CCCCC2)ccc1N1CCOCC1 (stereo not drawn) ?
Pf growth 96h: 9.28µM*; Pf growth 48h: 8.28µM*

How did Cc1cc(C)n(CCc2nc(-c3ccco3)cs2)n1 do in these assays?
Shiga toxin inh: 24.3; Pf growth 96h: -38.5%; CHX counter: -1.1

How did Cc1cc(N)ccc1-c1cc2ccccc2oc1=O do in these assays?
Pf growth 96h: inconclusive; Pf growth 48h: 34.9%; CHX counter: 16.7*

Results for CN1CCN(c2nc(-c3cccc([N+](=O)[O-])c3)nc3ccccc23)CC1 ?
Shiga toxin inh: 14.2; Pf growth 96h: 0.0%; Pf growth 48h: inconclusive; CHX counter: -4.5

How did Cc1cccc(NC(=O)Nc2cccc(C)n2)n1 do in these assays?
Shiga toxin inh: 85.6*; Pf growth 96h: inconclusive; Pf growth 48h: 81.5%; CHX counter: 19.5*

What do the screens show for `S=C1NC2(CCCCC2)Cc2ccccc21`?
Shiga toxin inh: -12.0; Pf growth 96h: 11.7µM*; Pf growth 48h: inconclusive; CHX counter: -1.3

How did Cc1ccc(OC(C)C(=O)Nc2ccc(S(=O)(=O)N3CCOCC3)cc2)cc1 (stereo not drawn) do in these assays?
Shiga toxin inh: -4.2; Pf growth 96h: 89.8%; Pf growth 48h: inconclusive; CHX counter: 7.1

Results for CCCCCn1c(C(C)NC(=O)CCC)nc2ccccc21 (stereo not drawn) ?
Shiga toxin inh: -32.1; Pf growth 96h: -17.4%; Pf growth 48h: -12.5%; CHX counter: 0.8

How did O=C(Cc1ccc(Br)cc1)Nc1ccc(Cl)cc1 do in these assays?
Shiga toxin inh: 23.6; Pf growth 96h: -79.7%; Pf growth 48h: inconclusive; CHX counter: 25.1*

How did CSCC[C@H](NC(=O)[C@H](Cc1ccccc1)NC(=O)[C@H](Cc1cnc[nH]1)NC(=O)CNC(=O)[C@@H](NC(=O)[C@H](C)NC(=O)[C@H](Cc1c[nH]c2ccccc12)NC(=O)[C@H](CCC(N)=O)NC(=O)[C@@H]1CCCN1C(=O)[C@@H](NC(=O)[C@@H]1CCC(=O)N1)C(C)C)C(C)C)C(N)=O do in these assays?
Shiga toxin inh: -4.7; CHX counter: -6.9

What do the screens show for `CCOC(=O)c1c(CN2CCN(C)CC2)n(-c2ccccc2)c2cc(Br)c(O)cc12`?
Shiga toxin inh: -19.0; Pf growth 96h: inconclusive; Pf growth 48h: inconclusive; CHX counter: -2.5

What do the screens show for `CCOc1ccc2nc(NC(=O)CSc3cn[nH]n3)sc2c1`?
Shiga toxin inh: 149.1*; Pf growth 96h: -24.7%; Pf growth 48h: 84.1%; CHX counter: 34.2*

What do the screens show for `COc1cc(OC)c2c(C)c(Cl)c(=O)oc2c1`?
Shiga toxin inh: -7.0; Pf growth 96h: 10.4µM*; Pf growth 48h: 31.7%; CHX counter: 7.5

What do the screens show for `COc1ccc2nc(N)sc2c1`?
Shiga toxin inh: 8.8; Pf growth 96h: -1.7%; Pf growth 48h: 31.0%; CHX counter: 13.5

Results for CCOc1ccccc1NC(=O)COC(=O)c1cccc(-c2ccc(OC(C)=O)cc2)c1 ?
Shiga toxin inh: -10.4; Pf growth 96h: 9.28µM*; Pf growth 48h: 9.28µM*; CHX counter: -3.7

Results for O=C(COc1cccc(-n2cnnn2)c1)Nc1ccccc1 ?
Shiga toxin inh: 0.4; Pf growth 96h: inconclusive; Pf growth 48h: 16.0%; CHX counter: 4.3
